This note sets out measurements from PubChem BioAssay (NCI).

Molecules are shown by their SMILES. This is part of a sample that, as a whole, favours compounds with a hit. Of some 83,000 tested, about 20% had one in any assay.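 Single-concentration screen, 48 h exposure, 96-well plates. Endpoint: percent growth. Below 10 = active.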 Values without a mark were called inactive. The source made the active and inactive calls.

Some test systems named below: HCT-15 colon; HT29 colon; SNB-75 CNS; SNB-19 CNS; U251 CNS; PC-3 prostate; SK-MEL-5 melanoma; UACC-62 melanoma; LOX IMVI melanoma; SK-MEL-28 melanoma; SK-MEL-2 melanoma; EKVX NSCLC; SN12C renal; UO-31 renal; TK-10 renal; ACHN renal; CAKI-1 renal; CCRF-CEM leukemia; MOLT-4 leukemia.
Common to all, as to assay: NCI-60 one-dose screen, 48 h (100 = growth as untreated, 0 = no growth, -100 = all killed)
Conditions in all cases: 10 µM unless noted

With `Cc1ccc(NC(=O)Cc2ccc(/C=C/C(=O)c3ncc[nH]3)cc2)cc1`, the growth was 11% with HCT-15 colon; 9.43% (active) in the experiment with HT29 colon; 22.2% with SNB-75 CNS; 16.6% in the experiment with SNB-19 CNS; 7.18% (active) with U251 CNS; 53.3% in the experiment on PC-3 prostate. In addition, the growth in the experiment with SK-MEL-5 melanoma was 73.9%; with UACC-62 melanoma it was 66.2%; in the experiment on LOX IMVI melanoma, 10.9%; in the experiment with SK-MEL-28 melanoma it was 86.9%; with SK-MEL-2 melanoma it was 109%; in the experiment on EKVX NSCLC, 82.4%. In addition, the growth with SN12C renal is 13.5%; with UO-31 renal, 39.5%; in the experiment with TK-10 renal it was 78.4%; with ACHN renal it was 73.1%; with CAKI-1 renal, 61.1%; in the experiment with CCRF-CEM leukemia it was 4.85% (active). In addition, the growth in the experiment with MOLT-4 leukemia is 23.5%.

For the compound `CCCCOc1ccc(/C=N/Nc2cc(C)nc3ccc(Br)cc23)cc1`, the growth with HCT-15 colon was -66% (active); in the experiment on HT29 colon, -19.4% (active); in the experiment on SNB-75 CNS, 107%; in the experiment on SNB-19 CNS, 50.7%; in the experiment on U251 CNS, -53.5% (active); in the experiment with PC-3 prostate, 53.3%. For the same compound, the growth with SK-MEL-5 melanoma was 84.3%; with UACC-62 melanoma, 87.3%; in the experiment on LOX IMVI melanoma, -96.9% (active); with SK-MEL-28 melanoma, 59.5%; in the experiment on SK-MEL-2 melanoma it was 106%; in the experiment on EKVX NSCLC it was 69.9%. Also, the growth was -78.4% (active) in the experiment on SN12C renal; -71.1% (active) in the experiment on UO-31 renal; 76.2% with TK-10 renal; 19.9% in the experiment with ACHN renal; 71.3% in the experiment with CAKI-1 renal; 2.46% (active) in the experiment with CCRF-CEM leukemia. In addition, the growth in the experiment with MOLT-4 leukemia was -26% (active).

Take `N#Cc1cccc(-c2ccc3c(c2)NC(=O)/C3=C\c2ccc[nH]2)c1`: the growth in the experiment with HCT-15 colon was 14.3%; with HT29 colon it was 53.7%; in the experiment on SNB-75 CNS it was 58.2%; in the experiment with SNB-19 CNS, 91.2%; in the experiment with U251 CNS, 92.8%; in the experiment on PC-3 prostate it was 70.2%. Further, the growth in the experiment on SK-MEL-5 melanoma was 36.6%; in the experiment on UACC-62 melanoma, 42.7%; with LOX IMVI melanoma, 66.1%; in the experiment on SK-MEL-28 melanoma, 83.5%; with SK-MEL-2 melanoma, 81.2%; in the experiment with EKVX NSCLC, 25.2%. The growth with SN12C renal was 87.6%; in the experiment on UO-31 renal, 65.6%; in the experiment on TK-10 renal it was 32.3%; in the experiment on ACHN renal, 57.8%; with CAKI-1 renal, 51.8%; in the experiment on CCRF-CEM leukemia, 69.7%. Also, the growth in the experiment with MOLT-4 leukemia was 68.2%.

For `CCC(=O)Oc1ccc(/C(=C(\C)c2ccccc2)c2ccc(OCCN3CCCCC3)cc2)cc1`, the growth in the experiment on HCT-15 colon was 58.6%; in the experiment on HT29 colon, 8.78% (active); in the experiment on SNB-75 CNS, 96.5%; in the experiment on SNB-19 CNS, 85%; in the experiment on U251 CNS it was 68.4%; in the experiment on PC-3 prostate it was 72.8%. Further, the growth was 82.5% in the experiment with SK-MEL-5 melanoma; 88.5% with UACC-62 melanoma; 81% in the experiment with LOX IMVI melanoma; 71.2% in the experiment with SK-MEL-28 melanoma; 92.1% in the experiment on SK-MEL-2 melanoma; 87.1% in the experiment with EKVX NSCLC. Also, the growth is 79.7% in the experiment with SN12C renal; 64.3% in the experiment with UO-31 renal; 84.2% in the experiment on TK-10 renal; 102% with ACHN renal; 87.8% in the experiment with CAKI-1 renal; 84.9% in the experiment on CCRF-CEM leukemia. In addition, in the experiment on MOLT-4 leukemia, the growth was 60.8%.

Consider `COc1ccc(C/C(C)=C(/c2ccc(OCCCN(C)C)cc2)c2ccc(OC(C)=O)cc2)cc1`, for which the growth was 19.3% in the experiment on HCT-15 colon; 4.9% (active) in the experiment on HT29 colon; 74.1% in the experiment with SNB-75 CNS; 82.3% in the experiment with SNB-19 CNS; 61.7% in the experiment on U251 CNS; 79.3% in the experiment with PC-3 prostate. The growth with SK-MEL-5 melanoma is 69.6%; in the experiment on UACC-62 melanoma, 51.3%; in the experiment with LOX IMVI melanoma, 47.8%; in the experiment on SK-MEL-28 melanoma, 2.23% (active); with SK-MEL-2 melanoma, 101%; in the experiment on EKVX NSCLC it was 80.9%. The growth in the experiment with SN12C renal is 80.8%; with UO-31 renal it was 62.2%; in the experiment on TK-10 renal it was 98.9%; in the experiment with ACHN renal, 85%; with CAKI-1 renal, 81.6%; in the experiment on CCRF-CEM leukemia it was 63.1%. The growth in the experiment on MOLT-4 leukemia is 55.9%.

For `O=C(CCN1CCCC1)Nc1ccc2c(NCCCCc3ccccc3)c3ccccc3nc2c1`, the growth in the experiment with HCT-15 colon was 17%; in the experiment with HT29 colon it was 6.39% (active); with SNB-75 CNS, 16.6%; with SNB-19 CNS, -49.5% (active); in the experiment on U251 CNS, -57.8% (active); in the experiment on PC-3 prostate, -56.8% (active). In addition, the growth in the experiment with SK-MEL-5 melanoma was -30.9% (active); with UACC-62 melanoma it was 65.2%; in the experiment with LOX IMVI melanoma, -89.3% (active); with SK-MEL-28 melanoma, -63.4% (active); in the experiment with SK-MEL-2 melanoma it was -7.21% (active); in the experiment with EKVX NSCLC, 38.3%. In addition, the growth in the experiment on SN12C renal is -60.8% (active); in the experiment on UO-31 renal, 37%; in the experiment on TK-10 renal, -36.5% (active); in the experiment on ACHN renal, 24.8%; in the experiment on CAKI-1 renal, 9.94% (active); in the experiment on CCRF-CEM leukemia it was -25.2% (active). The growth in the experiment with MOLT-4 leukemia is -26.2% (active).

Turning to `COc1cc(C=O)ccc1OC1OC(COC(C)=O)C(OC(C)=O)C(OC(C)=O)C1OC(C)=O` (configuration not stated), the growth with HCT-15 colon is 99.3%; with HT29 colon, 105%; in the experiment on SNB-75 CNS it was 106%; in the experiment with SNB-19 CNS, 103%; with U251 CNS, 94.2%; in the experiment with PC-3 prostate, 95.8%. Moreover, the growth in the experiment on SK-MEL-5 melanoma was 98.2%; with UACC-62 melanoma it was 100%; with LOX IMVI melanoma, 103%; in the experiment on SK-MEL-28 melanoma, 110%; in the experiment on SK-MEL-2 melanoma, 98.6%; in the experiment on EKVX NSCLC, 99.9%. Moreover, the growth with SN12C renal was 97.9%; with UO-31 renal, 93.1%; in the experiment on TK-10 renal, 107%; with ACHN renal it was 107%; with CAKI-1 renal, 98.8%; in the experiment with CCRF-CEM leukemia, 54.9%. The growth in the experiment on MOLT-4 leukemia is 110%.

On to `O=[N+]([O-])c1ccc(NC(=S)N/N=C/c2cc3ccccc3n3nnnc23)cc1`, for which the growth with HCT-15 colon was 27.3%; in the experiment on HT29 colon, 99.8%; with SNB-75 CNS, 58.2%; in the experiment on SNB-19 CNS it was 29.8%; in the experiment on U251 CNS it was 30.2%; in the experiment with PC-3 prostate, 34.5%. In addition, the growth with SK-MEL-5 melanoma is 71%; in the experiment on UACC-62 melanoma it was 65.4%; with LOX IMVI melanoma, 39.2%; with SK-MEL-28 melanoma, 79%; with SK-MEL-2 melanoma, 49.3%; in the experiment with EKVX NSCLC it was 36.6%. Also, the growth in the experiment on SN12C renal is 58.5%; in the experiment with UO-31 renal it was -1.57% (active); in the experiment with TK-10 renal it was 56.8%; with ACHN renal, 29.9%; with CAKI-1 renal, 25.4%; with CCRF-CEM leukemia, 11.3%. In addition, the growth in the experiment on MOLT-4 leukemia was 20.4%.
